From PubChem BioAssay (NCATS)
Where “and” joins values, the source holds several entries; their conditions need not be identical. Equal values may be shown once. Results filed as inconclusive are left out. Where a call stands in place of a potency, no number is given. Unmarked numbers belong to inactive results. Calls of active or inactive are those of the source. Calls come from the whole dose curve; as a rule, active = well fitted curve in the direction sought with a large enough effect; inconclusive = small, poorly fitted or top-dose-only effect, or another doubt; inactive = no such curve, though single readings can be large; an effect the other way counts as inactive or inconclusive.

Tests used:
[1] = target: Cellular tumor antigen p53 (Homo sapiens) (UniProt P04637); experiment: Primary qHTS for small molecule compounds that upregulate eGFP-tagged delta133p53alpha (in N-terminal) cells. (AID 2060322); details: NCI-H358 eGFP-delta133p53alpha fluorescence, 24 h; activation: active compounds read high; note: nearly all actives have a fitted effect of over 75% in size; note: potency is the fitted concentration of half-maximal effect;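 for activation: cells pre-induced with doxycycline then dosed without doxycycline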
Procedure, shortened: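 NCI-H358 cells pre-induced 24 h with 10 ng/ml doxycycline for eGFP-delta133p53alpha, plated dox-free and exposed 24 h at 37C to titrated compounds. Fixed, Hoechst-stained; gated GFP peak intensity by laser scanning cytometry, normalized to DMSO (0%) and 57.5 uM 5-azacytidine (100%).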

[2] = target: Aldehyde dehydrogenase, mitochondrial (Homo sapiens) (UniProt P05091); experiment: qHTS for Inhibitors of the Aldehyde Dehydrogenase Family (ALDH2) Primary screen (AID 2061308); details: ALDH2 enzyme inhibition qHTS, 1536-well; series mostly up to 56 µM; note: nearly all actives have a fitted effect of over 55% in size
[3] = target: Retinaldehyde dehydrogenase 3 (Homo sapiens) (UniProt P47895); experiment: qHTS for Inhibitors of the Aldehyde Dehydrogenase Family (ALDH1A3) Validation screen (AID 2061312); details: ALDH1A3 enzyme inhibition qHTS validation, fluorescence; series mostly up to 42.4 µM; note: nearly all actives have a fitted effect of over 45% in size
[4] = target: Retinaldehyde dehydrogenase 3 (Homo sapiens) (UniProt P47895); experiment: qHTS for Inhibitors of the Aldehyde Dehydrogenase Family (ALDH1A3) Primary screen (AID 2061315); details: ALDH inhibition qHTS; series mostly up to 56 µM
[5] = BET inhibitor-based combinations targeting novel dependencies in MECOM-rearranged (r) AML: SET-2 cell line (AID 2202231); details: SET-2 AML cells viability, CellTiter-Glo luminescence, 48 h; viability: active compounds read low, concentration not given here; note: nearly all actives have a fitted effect of over 35% in size
Procedure, shortened: (§1)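 Readout: CellTiter-Glo luminescence. Exposure: 48 h, 11 concentrations, 500 cells/well. Metric: AUC and within-line Z-AUC after DMSO/empty-well normalization.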

[6] = BET inhibitor-based combinations targeting novel dependencies in MECOM-rearranged (r) AML: UCSD-AML1 cell line (AID 2202235); details: UCSD-AML1 AML cells viability, CellTiter-Glo, 48 h; series mostly up to 46 µM; note: nearly all actives have a fitted effect of over 40% in size
Procedure, shortened: (§2)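 Seeding density was 500 cells/well, and drug exposure lasted 48 hr under standard culture conditions. Read-out used CellTiter-Glo reagent with a 15 min room-temperature incubation before luminescence measurement; AUC and Z-AUC summarize the normalized responses.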

[7] = BET inhibitor-based combinations targeting novel dependencies in MECOM-rearranged (r) AML: AML-191 cell line (AID 2202236; note: nearly all actives have a fitted effect of over 35% in size); details: AML-191 viability, CellTiter-Glo luminescence, 48 h; series mostly up to 46 µM
Procedure, shortened: as §1

[8] = BET inhibitor-based combinations targeting novel dependencies in MECOM-rearranged (r) AML: AML-194 cell line (AID 2202237; note: nearly all actives have a fitted effect of over 40% in size); details: AML-194 (MECOM-r AML) viability, CellTiter-Glo, 48 h; series mostly up to 46 µM
Procedure, shortened: as §1

[9] = BET inhibitor-based combinations targeting novel dependencies in MECOM-rearranged (r) AML: OCI-AML3 cell line (AID 2202232); details: CellTiter-Glo luminescence, 48 h; Potency: OCI-AML3 viability; series mostly up to 46 µM; note: nearly all actives have a fitted effect of over 35% in size
Procedure, shortened: as §1

[10] = BET inhibitor-based combinations targeting novel dependencies in MECOM-rearranged (r) AML: MV-4-11 cell line (AID 2202233); details: MV-4-11 AML viability, CellTiter-Glo luminescence, 48 h; series mostly up to 46 µM; note: nearly all actives have a fitted effect of over 45% in size
Procedure, shortened: as §2

[11] = BET inhibitor-based combinations targeting novel dependencies in MECOM-rearranged (r) AML: HNT-34 cell line (AID 2202234); details: HNT-34 AML viability, CellTiter-Glo luminescence, 48 h; series mostly up to 46 µM; note: nearly all actives have a fitted effect of over 35% in size
Procedure, shortened: as §2

Sequence of Cellular tumor antigen p53 (Homo sapiens) (P04637 whole entry, looked up): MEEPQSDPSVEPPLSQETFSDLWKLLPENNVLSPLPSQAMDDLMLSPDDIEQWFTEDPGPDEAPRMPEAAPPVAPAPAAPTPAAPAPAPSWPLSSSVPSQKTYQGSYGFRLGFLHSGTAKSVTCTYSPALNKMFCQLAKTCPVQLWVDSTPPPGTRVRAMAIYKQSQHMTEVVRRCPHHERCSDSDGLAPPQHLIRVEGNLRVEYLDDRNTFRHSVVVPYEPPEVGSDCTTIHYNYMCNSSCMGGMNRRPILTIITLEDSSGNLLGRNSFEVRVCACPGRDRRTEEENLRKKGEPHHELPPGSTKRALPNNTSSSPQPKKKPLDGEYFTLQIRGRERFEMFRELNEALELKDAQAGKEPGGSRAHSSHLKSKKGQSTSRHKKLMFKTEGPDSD

In the case of `O=C(O)C(=O)c1cn(Cc2ccccc2)c2ccc(-c3ccc(OC(F)(F)F)cc3)cc12`, the activation [1] is reported as -6.9% and -6.21%, the Potency [2] is reported as “inactive” and the Potency [3] is reported as “inactive”. For the same compound, the Potency [4] was “inactive”, the viability [5] was 98.6% and the Potency [6] was “inactive”. The Potency [7] was “inactive” and the Potency [8] was “inactive”.

In the case of `CCCCn1cc(C(=O)c2cccc3ccccc23)c2ccccc21`, the activation [1] is reported as 0.955%, the Potency [2] is reported as “inactive” and the Potency [4] is reported as “inactive”.

In the case of `Cc1c(C(=O)Nc2cccc(C(F)(F)F)c2)cc(-c2ccccc2)n1CCCN1CCOCC1`, the activation [1] is reported as -17.9% and -8.11%, the Potency [2] is reported as “inactive” and the Potency [3] is reported as “inactive”. The Potency [4] was “inactive” and the Potency [6] was “inactive”.

With `C[C@H](CCC(=O)O)C[C@H](C)C[C@H](C)C(=O)/C=C(\O)[C@H](C)C[C@H](C)C/C=C/[C@@H](C)[C@@H](O)[C@@H](C)[C@@H](O)C[C@@H]1CC[C@@](C)([C@H]2CC[C@@](C)([C@@H](C)O)O2)O1` the activation [1] was -6.33%, the Potency [2] was “inactive” and the Potency [4] was “inactive”.

In the case of `CC(=O)O[C@H]1CN2CCC1CC2`, the activation [1] is reported as 5%, the Potency [2] is reported as “inactive” and the Potency [4] is reported as “inactive”.

In the case of `CC1=CC(=O)[C@@H](O)[C@@]2(C)C1C[C@H]1OC(=O)[C@H](O)[C@@]3(O)[C@@H](C)[C@@H](O)[C@H](O)C2[C@@]13C` (some centres not stated), the Potency [1] is reported as 14.8 µM (active), the Potency [2] is reported as “inactive” and the Potency [4] is reported as “inactive”.

In the case of `CCN(CC)C(=O)c1ccc(C2=CC3(CCNCC3)Oc3cccc(O)c32)cc1`, the activation [1] is reported as -5.25%, the Potency [2] is reported as “inactive” and the Potency [3] is reported as “inactive”. The Potency [4] was “inactive”, the viability [5] was 99.6% and the Potency [9] was “inactive”. For the same compound, the Potency [10] was “inactive”, the Potency [11] was “inactive” and the Potency [7] was “inactive”.

For `CNC(=O)c1cc(C#N)cc(C)c1NC(=O)c1cc(Br)nn1-c1ncccc1Cl`, the activation [1] was 18.3%, the Potency [2] was “inactive” and the Potency [4] was “inactive”.
